The supplement of paper PMC4894684
Counter-ions that a name gives are not always drawn. ± gives the standard deviation of the averaged measurements. The whole screen tested about 1,000 compounds, of which about 15 (2%) showed an effect of 50% or more. Shown is part of a subset that was picked to be rich in strong results.

Test system: HFF
Test: uninfected host cell viability relative to vehicle control; higher = less host cell toxicity
Details: 5 µM; 72 h; oxygen 21 %

| SMILES | uninfected host cell viability [%] |
| --- | --- |
| CNC(=O)[C@H]1O[C@@H](n2cnc3c(NCc4cccc(I)c4)ncnc32)[C@H](O)[C@@H]1O | 80.94 ± 0.44 |
| COc1ccc(Cl)cc1NC(=O)Nc1cc(C)nc2ccccc12 | 70.73 ± 0.28 |
| COC(=O)c1sccc1S(=O)(=O)Nc1ccc(Nc2ccccc2)cc1OC | 77.8 ± 0.79 |
| CC#CCOC(=O)C1=CCCN(C)C1 [Arecaidine but-2-ynyl ester tosylate] | 88 ± 1.3 |
| Cn1cnnc1Sc1c([N+](=O)[O-])ncn1C | 89.361 ± 0.008 |
| CC(C)c1ccc2c(c1)CC[C@H]1[C@](C)(CN)CCC[C@]21C [Lylamine hydrochloride] | 87.8 ± 1.4 |
| CC1c2ccccc2CN1CC1=NCCN1 (centres undefined) | 89 ± 2.3 |
| COc1ccc([C@@H]2CNC(=O)C2)cc1OC1CCCC1 [(R)-(-)-Rolipram] | 82.9 ± 1 |
| O=c1[nH]nc(Sc2ncc([N+](=O)[O-])s2)n1-c1ccc2c(c1)OCCO2 | 99.61 ± 0.28 |
| CCN(CC)CCOc1ccc(Cc2ccccc2)cc1 [DPPE fumarate] | 86.65 ± 0.8 |
| COc1ccc(NS(=O)(=O)c2ccc(I)cc2)cc1N1CCN(C)CC1 | 81.6 ± 2.9 |
| COC(=O)C[C@](O)(CCCC(C)(C)O)C(=O)O[C@@H]1C(OC)=C[C@]23CCCN2CCc2cc4c(cc2[C@H]13)OCO4 [Homoharringtonine] | 28.6 ± 2.8 |
| NC(C(=O)O)c1ccc(C(=O)O)c(C(=O)O)c1 (centres undefined) | 83.7 ± 3.5 |
| O=C1c2ccccc2S(=O)(=O)N1CCCCN1CCN(c2ncccn2)CC1 [Ipsapirone] | 87.04 ± 0.35 |
| O=C(Nc1ccccc1)N[C@@H]1C[C@@H](C(=O)O)Nc2cc(Cl)cc(Cl)c21 | 87.6 ± 1.1 |
| CC(Oc1ccc(O)cc1)(P(=O)(O)O)P(=O)(O)O | 95.3 ± 1.8 |
| NC(=O)CCCCn1ccc(NC(N)=NCC(F)(F)F)n1 | 85.9 ± 2.3 |
| O=[N+]([O-])c1cc(Cl)ccc1S(=O)(=O)N1CCN(Cc2ccccc2)CC1 | 98.8 ± 3.2 |
| CCC(=O)OCN1C(=O)C=CC1=O | 90.82 ± 0.35 |
| CN(Cc1ccccc1)C(=O)[C@H](Cc1ccc2ccccc2c1)NC(=O)[C@@H]1C[C@@H](O)CN1C(=O)c1cn(C)c2ccccc12 | 83.97 ± 0.68 |
| OC(CN1CCC(Cc2ccc(F)cc2)CC1)c1ccc(Cl)cc1 (stereo not drawn) [Eliprodil] | 88.9 ± 1.1 |
| Nc1nc2c(ccc3ccccc32)s1 | 77.6 ± 1.3 |

| SMILES | uninfected host cell viability [%] |
| --- | --- |
| Cc1cc(NC(=O)Nc2ccc(N(C)C)cc2)c2cc(F)cc(F)c2n1 | 85.86 ± 0.3 |
| OC(CCCN1CCN(c2ncc(F)cn2)CC1)c1ccc(F)cc1 (centres undefined) | 110 ± 17 |
| O=C(O)c1ccc(C=C2SC(=S)N(c3cccc(C(F)(F)F)c3)C2=O)cc1 | 87.8 ± 0.91 |
| O=C(NCCCN1CCCCCC1)C(c1ccccc1)C1CCCCC1 (centres undefined) | 88.8 ± 4.6 |
| C1CCC2(CC1)CCNCC2 [4,4-Pentamethylenepiperidine hydrochloride] | 84.79 ± 0.68 |
| OC[C@H]1NC[C@@H](O)[C@@H](O)[C@@H]1O [1-Deoxymannojirimycin hydrochloride] | 86.61 ± 0.073 |
| O=C(O)C=C1CCCc2ccccc2C1O (centres undefined) | 83.32 ± 0.084 |
| C[C@H](NC[C@H](O)CP(=O)(O)CC1CCCCC1)c1ccc(Cl)c(Cl)c1 | 84.83 ± 0.31 |
| FC(F)(F)c1cccc(-c2noc(-c3cc(-c4ccccc4)c(C(F)(F)F)s3)n2)c1 | 90.4 ± 2.4 |
| c1ccc(C(O[C@@H]2CCCN(CCc3ccc4c(c3)OCO4)C2)c2ccccc2)cc1 [Zamifenacin fumarate] | 90.5 ± 1 |
| CN(CCOc1ccc(-c2ccc3c(c2)OCO3)cc1C(C)(C)C)CC(=O)O | 89.62 ± 0.17 |
| CC(C)c1onc(-c2c(Cl)cccc2Cl)c1COc1ccc(/C=C/c2cccc(C(=O)O)c2)c(Cl)c1 | 96.2 ± 2.9 |
| CN1CC(=O)N=C1NC(=O)Nc1cccc(Cl)c1 [Fenobam] | 80.93 ± 0.68 |
| COc1cc(Br)c(S(=O)(=O)Nc2ccc(Cl)c(O[C@@H]3CCN(C)C3)c2)cc1OC | 96.9 ± 3 |
| CCCCc1nn(-c2ccccc2C(F)(F)F)c(=O)n1Cc1ccc(-c2ccccc2S(=O)(=O)NC(=O)c2sccc2C)cc1 | 84.8 ± 3.6 |
| NC(=O)N/N=C/c1ccc(Oc2ccc(F)cc2)cc1 | 87.6 ± 3.6 |
| COc1ccc(NC(=O)c2ccc(-c3ccc(-c4noc(C)n4)cc3C)cc2)cc1OCCN(C)C | 36.9 ± 27 |
| COC(=O)/C=C/c1cccc(N(Cc2ccc(-c3ccc(N(C)C)cc3)cc2)C(=O)C2CCCCC2)c1 [Fexaramine] | 96 ± 2.3 |
| CC(C)c1ccc(C(=O)c2cccs2)c(SCCCCCCCCN(C)C)n1 | 74.54 ± 0.56 |
| CN(C)C(=O)C(=O)c1cn(C)c2cc(Cl)c(C(=O)N3CCC(Cc4ccc(F)cc4)CC3)cc12 | 88.4 ± 2.3 |
| COc1ccc(NC(=O)c2ccc(-c3ccc(-c4noc(C)n4)cc3C)cc2)cc1N1CCN(C)CC1 | 70.2 ± 7.3 |
| COc1cc(NC(=O)c2ccccn2)ccc1Cl | 95.9 ± 2.8 |
